Measured values taken from PMC5540273 (PLoS ONE, 2017).

Tested on: NEK6
Conditions: concentration: 1 μM, replicates: in singlicate; n = 1
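Further: KINOMEscan kinase panel screen.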

SMILES | %Inh
CN1CCN(Cc2ccc(NC(=O)Nc3ccc(N(C)c4ccnc(Nc5ccc(CS(C)(=O)=O)cc5)n4)cc3)cc2)CC1.Cl [GW827654] | 3%
COc1cccc(-c2nc(-c3ccccc3)[nH]c2-c2ccncc2)c1 [SB-610250] | 4%
CN(C)CCNS(=O)(=O)c1ccc(-c2ccnc3[nH]ccc23)cc1 [GSK977620] | 1%
N#CC1(c2cccc(C(=O)Nc3cccc(Oc4ccc5nc(NC(=O)C6CC6)sc5n4)c3)c2)CC1 | 0%
CCNC(=O)/C=C/c1n[nH]c2cc(Sc3ccccc3C(=O)NC)ccc12 | 38%
CCn1cnc2c(NCc3ccccc3)ncnc21 [SKF-96418] | 0%
CN(c1ccc2c(c1)nc(NCc1ccccc1)n2C)c1ccnc(Nc2ccc(CS(C)(=O)=O)cc2)n1.Cl [GW811603] | 60%
Cl.O=C(Nc1ccc(Oc2ccc3[nH]c(NC(=O)c4ccco4)nc3c2)cc1)Nc1cc(C(F)(F)F)ccc1F [GW683134] | 0%
Nc1ncc(-c2cn[nH]c2)c2scc(-c3ccc4c(c3)CCN4C(=O)Cc3ccccc3)c12 [GSK2593067] | 3%
Cc1ccc(NC(=O)c2ccc(Cl)c(Cl)c2)cc1-c1ccc(C(=O)Nc2ccncc2)cc1 [GSK1398460] | 0%
COC(=O)Nc1nc2ccc(Oc3ccc(NC(=O)Nc4cc(C(F)(F)F)ccc4F)cc3)cc2[nH]1.Cl [GW654607] | 0%
COc1ccc(C)c(Nc2ccnc(Nc3ccc(-c4cnc[nH]4)cc3)n2)c1.Cl [GW784041] | 0%
CCNc1nccc(-c2c(-c3ccc(F)cc3)ncn2C2CCN(C)CC2)n1 | 0%
CS(=O)(=O)c1cccc(CNc2nc(Nc3ccc4c(c3)CCC(=O)N4)ncc2C(F)(F)F)c1 | 6%
Cc1ccc(NC(=O)c2ccnc(N3CCCCC3)c2)cc1-c1ccc(C(=O)NCC2CC2)cc1 [GW775610] | 0%
CN(C)c1ncnc2nc[nH]c12 [SKF-31736] | 0%
Cc1ccc(Nc2ccnc(Nc3ccc(C)c(F)c3)n2)cc1O.Cl [GW582868] | 0%
Cc1ccc(O)cc1Nc1ccnc2ccc(C(C)(C)C)cc12 [GW856805] | 20%
Cn1cc(-c2ccc3c(c2)CCN3C(=O)Cc2cc(F)cc(C(F)(F)F)c2)c2c(N)ncnc21 [GSK2635225] | 6%

SMILES | %Inh
CN(c1ccc(F)c(NC(=O)c2cccc(OC(C)(C)C#N)c2Cl)c1)c1ccc2nc(NC(=O)C3CC3)sc2n1 | 0%
CC(C)NCC(Cc1ccccc1)NC(=O)c1cc(Br)c(-c2ccnc3[nH]ccc23)s1.Cl.Cl (stereo not shown) [GSK1383281] | 0%
CCOc1nccc(-c2c(-c3ccc(F)cc3)ncn2C2CCNCC2)n1 [SB-249175] | 4%
CN(C)CCOc1ccc(-c2cc(-c3ccc(Cl)c(O)c3)c(-c3ccncc3)[nH]2)cc1.Cl.Cl [SB-684387] | 0%
O=C(O)C(F)(F)F.O=c1[nH]ccc2nc(N[C@@H]3CCNC3)nc(Nc3cc(Cl)cc(Cl)c3)c12 [GSK2188764] | 0%
CNc1nccc(-c2ccc3c(N)n[nH]c3c2)n1 [GSK2206003] | 0%
CC(C)c1nc(-c2ccc(F)c(NS(=O)(=O)c3c(F)cccc3F)c2)c(-c2ccnc(Nc3ccc(N4CCOCC4)nc3)n2)s1 [GSK1804250] | 7%
Cc1ccc(-c2ccc3occ(-c4ccc(S(C)=O)cc4)c3c2)nn1 (stereo not shown) | 0%
Nc1ncnc2scc(-c3ccc(NC(=O)Cc4cc(F)ccc4F)cc3)c12.O=C(O)C(F)(F)F [SB-731254-M] | 3%
COc1cc(Nc2nccc(N3CCC(NC(=O)Nc4ccc5c(c4)OCO5)C3)n2)cc(OC)c1OC (stereo not shown) [GSK1379766] | 18%
O=C(Nc1n[nH]c2cc(-c3cccs3)ccc12)C1CC1 [SB-731284] | 0%
Fc1cc(Cl)ccc1Nc1ccnc2cc(-c3ccc(CN4CCSCC4)o3)ccc12 [GW560106] | 0%
COc1cccc(CC(=O)N2CCc3cc(-c4cn(C)c5ncnc(N)c45)ccc32)c1 [GSK2608899] | 18%
COc1ccc(C2=C(Nc3cccc(O)c3)C(=O)NC2=O)cc1 [SB-390766] | 0%
Cc1ccc(O)cc1Nc1ccnc2cc(-c3ccc(CN4CCCCC4)o3)ccc12 [GW557777] | 0%
Cc1ccc(C)c(NC(=O)Nc2ccc(C)c(-c3ccc(C(=O)Nc4ccncc4)cc3)c2)c1 [GSK1398473] | 1%
Cc1cc(-c2ccnc(Nc3cccc(C#N)c3)n2)cc(C)c1O [GSK1440913] | 0%
Nc1ncc(-c2ccc3nccc(-c4ccncc4)c3c2)cc1S(=O)(=O)N1CCCCC1 [GSK1693850] | 0%
